MCL1 BIM primary = inhibitors of MCL1 binding to BIM-BH3, primary screen, biochemical, fluorescence polarization; Induced myeloid leukemia cell differentiation protein Mcl-1 (Homo sapiens), Q07820; GST-MCL1 / FITC-Bim-BH3 fluorescence polarization; inhibition, % at 10.9 µM; 320,000 tested, 0.68% active;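 active = inhibition above the mean inhibition of all tested compounds plus 3 SD, set per campaign, cut at about 40% in these data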;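 also: 0% = DMSO wells and 100% = unlabeled Bim-BH3 peptide control; higher means more loss of mP so more displacement of Bim peptide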
Mcl1 Bid PPI = Mcl-1/Bid binding inhibitors, primary screen, biochemical, TR-FRET, 1536-well | Induced myeloid leukemia cell differentiation protein Mcl-1 (Homo sapiens), Q07820 | TR-FRET Mcl-1/Bid-Dy647 peptide binding | inhibition, % at 21.7 µM | 220,000 tested, 0.97% active;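 active = compounds that cut the binding signal by more than half at the single screening dose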;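 also: His-tagged Mcl-1 with europium anti-His antibody binding Bid BH3 peptide; 0% = Mcl-1 plus peptide wells and 100% = peptide-only wells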
Mcl1 Noxa PPI = Mcl-1/Noxa binding inhibitors, primary screen, biochemical, TR-FRET, 1536-well. Induced myeloid leukemia cell differentiation protein Mcl-1 (Homo sapiens), Q07820. TR-FRET Mcl-1/Noxa peptide binding, 2 h. inhibition, % at 21.7 µM. AID 1022, 2008. 220,000 tested, 1.5% active;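 active = compounds that cut the protein-peptide binding signal by more than 50% relative to plate controls in a single-dose test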;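 also: His-tagged Mcl-1 with rhodamine Noxa BH3 peptide and terbium anti-His antibody; 0% = Mcl-1 plus Noxa peptide wells and 100% = peptide-only wells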
GLD-1 RNA inh = GLD-1/TGE RNA complex disruptors, primary screen, biochemical, fluorescence polarization | 320,000 tested, 0.44% active | purified GLD-1 + fluorescein TGE RNA | AID 2280, 2010 | inhibition, % at 5.96 µM;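 active = percent inhibition above a per-plate cutoff, the plate mean of test compounds plus 3 SD, cut at about 30% in these data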;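 also: 0% = DMSO wells with GLD-1 and probe and 100% = wells lacking GLD-1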
Target sequence (Q17339 whole entry, looked up): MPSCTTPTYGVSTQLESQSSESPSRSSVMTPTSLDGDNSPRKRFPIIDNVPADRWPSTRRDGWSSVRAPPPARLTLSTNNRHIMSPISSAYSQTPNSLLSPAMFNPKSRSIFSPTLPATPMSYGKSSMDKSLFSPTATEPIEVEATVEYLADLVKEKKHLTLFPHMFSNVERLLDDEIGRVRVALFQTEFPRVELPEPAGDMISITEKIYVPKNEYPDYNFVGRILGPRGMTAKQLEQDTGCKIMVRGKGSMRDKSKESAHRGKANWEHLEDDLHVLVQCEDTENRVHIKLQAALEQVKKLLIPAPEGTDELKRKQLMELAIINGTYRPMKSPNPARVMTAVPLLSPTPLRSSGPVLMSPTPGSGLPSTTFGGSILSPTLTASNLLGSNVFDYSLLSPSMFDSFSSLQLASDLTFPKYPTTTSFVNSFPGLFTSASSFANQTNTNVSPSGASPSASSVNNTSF
Mcl-1 Bim block = inhibitors of Bim peptide binding to Mcl-1, primary screen, biochemical, bead-based flow cytometry, multiplex; Induced myeloid leukemia cell differentiation protein Mcl-1 (Homo sapiens), Q07820; Bim peptide-Mcl-1 binding; inhibition, % at 10 µM; 190,000 tested, 0.1% active; AID 1009, 2008; in the data active = inhibition above about 40%;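 also: 0% = no compound tracer wells and 100% = peptide blocker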
Bcl-xL primary = inhibitors of human Bcl-xL, primary screen, biochemical, fluorescence polarization, HTS | inhibition, % at 10.9 µM | AID 2129, 2009 | GST-Bcl-xL / FITC-Bim BH3 peptide fluorescence polarization | Bcl-2-like protein 1 (Homo sapiens), Q07817 | 320,000 tested, 0.7% active;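 active = inhibition above the mean of all tested compounds plus 3 SD, cutoff set per campaign, cut at about 30% in these data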;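 also: 0% = DMSO wells and 100% = unlabeled Bim-BH3 peptide competitor; inhibitors lower millipolarization by displacing the labeled peptide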
Active calls of the source: *. Hits are enriched below; roughly 2.3% of the tested compounds scored in any of these assays.

Screening CCOc1ncccc1C(=O)OCc1c(F)cccc1Cl returned MCL1 BIM primary 4, Mcl1 Bid PPI -1, Mcl1 Noxa PPI -11, GLD-1 RNA inh 3, Mcl-1 Bim block 0 and Bcl-xL primary -1.
For O=C(Cc1ccccc1)NNc1c2ccccc2nc2ccccc12 the results were MCL1 BIM primary 4, Mcl1 Bid PPI -45, Mcl1 Noxa PPI 5, GLD-1 RNA inh 7, Mcl-1 Bim block -1 and Bcl-xL primary -2.
Screening Cc1cccc(NC(c2ccc(C)s2)c2ccc3ccc(C)nc3c2O)n1 (stereo not drawn) returned MCL1 BIM primary 23, Mcl1 Bid PPI 7, Mcl1 Noxa PPI 67*, GLD-1 RNA inh 7, Mcl-1 Bim block -4 and Bcl-xL primary 14.
`N#CCSc1nc2cc(C(=O)N3CCC(C(N)=O)CC3)ccc2c2nc3ccccc3n12` gave MCL1 BIM primary -2, Mcl1 Bid PPI 2, Mcl1 Noxa PPI 51*, GLD-1 RNA inh 5, Mcl-1 Bim block 0 and Bcl-xL primary 9.
For CC1(C)OC(=O)N(Cc2ccco2)C1(C)O (stereo not drawn) the results were MCL1 BIM primary 0, Mcl1 Bid PPI 51*, Mcl1 Noxa PPI 7, GLD-1 RNA inh 5, Mcl-1 Bim block 1 and Bcl-xL primary 0.
Screening COc1ccccc1N1C(=O)C(Cl)=C(Nc2ccccc2O)C1=O returned Mcl1 Bid PPI 5, Mcl1 Noxa PPI 76* and Mcl-1 Bim block 2.
COc1ccc(O)c(C(=O)c2cc(SCC(=O)O)c3nc4sc5c(c4c(=O)n3c2)CCCC5)c1 was read as MCL1 BIM primary 24, Mcl1 Bid PPI 41, Mcl1 Noxa PPI 108*, GLD-1 RNA inh -1 and Bcl-xL primary 14.
`Oc1ccc(Br)cc1-c1cc(-c2ccccc2)n[nH]1` gave MCL1 BIM primary 3, Mcl1 Bid PPI 1, Mcl1 Noxa PPI 23, GLD-1 RNA inh 5, Mcl-1 Bim block -4 and Bcl-xL primary 6.
`c1coc(-c2ccnc3nc(-n4cccc4)nn23)c1` gave MCL1 BIM primary 18, Mcl1 Bid PPI 8, Mcl1 Noxa PPI 62*, GLD-1 RNA inh -7, Mcl-1 Bim block -4 and Bcl-xL primary 5.
Cc1ccccc1CSc1nnc(NC(=O)Cc2cccs2)s1 was read as MCL1 BIM primary -6, Mcl1 Bid PPI 20, Mcl1 Noxa PPI 66*, GLD-1 RNA inh -1, Mcl-1 Bim block -3 and Bcl-xL primary 0.
`COC(=O)C1=C(C)OC(N)=C(C#N)C1c1cccnc1` (stereo not drawn) gave MCL1 BIM primary 23, Mcl1 Bid PPI -19, Mcl1 Noxa PPI 14, GLD-1 RNA inh 4, Mcl-1 Bim block 0 and Bcl-xL primary 26.
Screening CCOc1ccc2[nH]c3c(NCCc4ccc(OC)c(OC)c4)ncnc3c2c1 returned MCL1 BIM primary 4, Mcl1 Bid PPI -49, Mcl1 Noxa PPI 57*, GLD-1 RNA inh 1 and Bcl-xL primary 7.
Screening Cc1cc(Cl)ccc1N=c1ssnc1Cl returned MCL1 BIM primary 3, Mcl1 Bid PPI -10, Mcl1 Noxa PPI 25, GLD-1 RNA inh 3, Mcl-1 Bim block -1 and Bcl-xL primary -10.
Screening Nc1c2c(nc3ccccc13)N(C1CCCCC1)CC2 returned MCL1 BIM primary 8, Mcl1 Bid PPI 7, Mcl1 Noxa PPI 39, GLD-1 RNA inh -1, Mcl-1 Bim block 0 and Bcl-xL primary 7.
O=C1C(C2=NC(C(=O)O)C3C(=O)N(c4ccc(Cl)cc4)C(=O)C23)=C(O)c2ccccc21 (stereo not drawn) was read as MCL1 BIM primary -1, Mcl1 Bid PPI -21, Mcl1 Noxa PPI 63*, GLD-1 RNA inh 2, Mcl-1 Bim block -1 and Bcl-xL primary 2.
`COc1cccc(OC)c1C(=O)N1CCN(Cc2ccncc2)CC1` gave MCL1 BIM primary -2, Mcl1 Bid PPI 71*, Mcl1 Noxa PPI 2, GLD-1 RNA inh -2, Mcl-1 Bim block -6 and Bcl-xL primary -1.
For CCOC(=O)C1(Cc2ccccc2)CCCN(C2CCCC2)C1 (stereo not drawn) the results were MCL1 BIM primary -2, Mcl1 Bid PPI 8, Mcl1 Noxa PPI 5, GLD-1 RNA inh -2, Mcl-1 Bim block 0 and Bcl-xL primary 1.
